system: ROS1; conditions: concentration: 1 μM, replicates: in singlicate; n = 1
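Also: KINOMEscan kinase panel screen.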

SMILES	%Inh [%]
Cl.O=S(=O)(c1cccc(F)c1)c1ccc(Nc2ncnc3cc(Br)sc23)cc1Cl [GSK306886]	12
O=C(NCCCN1CCCC1=O)c1cnc(NCc2cc(Cl)ccc2Cl)nc1NC1CCNCC1	0
Cl.Cn1ccc(-c2cccc(Nc3ccnc4cc(-c5nccs5)ccc34)c2)n1 [GW525701]	0
CC(C)(C)OC(=O)NC1CCCN(c2cc(-c3ccc4c(N)n[nH]c4c3)nc(N)n2)C1 (stereo not shown) [GSK2286096]	0
Cn1ccc2ncnc(Nc3ccc(Oc4cccc(Cl)c4)c(Cl)c3)c21	0
O=C(Nc1ccccc1)Nc1ccc(Oc2ccc3nccn3n2)cc1	0
CSc1nn2c(=O)cc(N3CCOCC3)nc2n1Cc1cccc(Cl)c1Cl [GSK2347225]	46
COC(=O)c1cccc(NC(=O)NCCNc2ccnc(Nc3ccc(F)cc3)n2)c1 [GSK1379883]	17
CCn1c(-c2ccncc2)nc2cnccc21 [SB-735216]	2
Fc1cccc(COc2ccc(Nc3ncnc4cc[nH]c34)cc2Cl)c1	35
O=C(Nc1n[nH]c2nc(-c3ccco3)c(Br)cc12)c1ccc(CN2CCCC2)cc1.O=C(O)[C@H](O)[C@@H](O)C(=O)O [SB-742352]	12
CCC(CC)(CC)n1cnc2c(N)ncnc21 [SKF-97620]	0
O=C(CCO)NCCn1ccc2ncnc(Nc3ccc(Oc4cccc(C(F)(F)F)c4)c(Cl)c3)c21	0
